Screening data (PubChem)
A selection: hits, their analogues and other compounds. The true share with any hit is near 12%.
L3MBTL1 block = qHTS Assay for the Inhibitors of L3MBTL1. AlphaScreen L3MBTL1–H3K9me1 peptide binding. AID 485360, 2010. Lethal(3)malignant brain tumor-like protein 1 (Homo sapiens), Q9Y468. Potency, µM (titrated, usually from 57.1 µM), inactives show top-dose activity, negative = inhibition, usual class: inhibitors. hit rate 0.66% among 230,000; also: % is scaled to controls: 0 for no effect and ±100 for the full control effect; nearly all actives have a fitted effect of over 60% in size
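AlphaScreen assay: L3MBTL1 (50 nM final) was preincubated 30 min at room temperature with biotinylated H3(1-15)K9me1 peptide (75 nM final), then 30 min with library compounds; streptavidin donor and nickel chelate acceptor beads (10 ug/mL final) added, 30 min dark.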
JMJD2A Tudor = qHTS Assay for Inhibitors of JMJD2A-Tudor Domain. Lysine-specific demethylase 4A (Homo sapiens), O75164. AlphaScreen JMJD2A-Tudor / H3K4me3 peptide binding. Potency, µM (highest dose often 114 µM), without a hit: at the highest dose activity change, negative = inhibition, usual class: inhibitors. hit rate 4.4% among 390,000; also: % is scaled to controls: 0 for no effect and ±100 for the full control effect; nearly all actives have a fitted effect of over 50% in size
Target sequence (O75164 whole entry, looked up, the tested form may be a part): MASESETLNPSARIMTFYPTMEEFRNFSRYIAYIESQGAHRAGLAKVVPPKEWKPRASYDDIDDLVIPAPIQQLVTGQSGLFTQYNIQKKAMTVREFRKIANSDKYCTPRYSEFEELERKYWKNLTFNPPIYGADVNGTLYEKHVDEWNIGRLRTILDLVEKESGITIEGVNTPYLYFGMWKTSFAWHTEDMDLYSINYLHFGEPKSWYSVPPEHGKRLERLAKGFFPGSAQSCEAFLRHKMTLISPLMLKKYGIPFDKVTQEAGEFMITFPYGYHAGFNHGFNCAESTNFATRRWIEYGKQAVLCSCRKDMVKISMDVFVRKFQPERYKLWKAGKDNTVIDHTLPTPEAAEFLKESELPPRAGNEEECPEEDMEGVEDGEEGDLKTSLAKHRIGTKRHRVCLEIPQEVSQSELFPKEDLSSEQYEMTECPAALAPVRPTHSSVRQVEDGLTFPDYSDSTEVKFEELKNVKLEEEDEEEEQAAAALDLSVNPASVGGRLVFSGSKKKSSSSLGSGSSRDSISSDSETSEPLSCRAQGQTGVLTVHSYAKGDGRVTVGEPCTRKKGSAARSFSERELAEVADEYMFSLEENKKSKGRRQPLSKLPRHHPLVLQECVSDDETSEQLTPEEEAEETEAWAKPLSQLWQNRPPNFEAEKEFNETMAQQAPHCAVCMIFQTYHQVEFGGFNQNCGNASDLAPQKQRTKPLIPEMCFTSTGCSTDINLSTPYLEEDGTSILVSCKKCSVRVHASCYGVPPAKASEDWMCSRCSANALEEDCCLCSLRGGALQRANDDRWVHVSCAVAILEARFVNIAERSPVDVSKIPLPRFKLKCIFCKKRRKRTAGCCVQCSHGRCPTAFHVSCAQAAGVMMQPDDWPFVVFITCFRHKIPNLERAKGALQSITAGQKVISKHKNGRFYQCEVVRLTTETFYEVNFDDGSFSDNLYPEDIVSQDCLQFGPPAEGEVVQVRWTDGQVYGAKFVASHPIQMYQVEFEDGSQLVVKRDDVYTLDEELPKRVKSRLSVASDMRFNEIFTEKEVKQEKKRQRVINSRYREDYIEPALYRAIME
BAZ2B block = qHTS Assay for Inhibitors of BAZ2B; Bromodomain adjacent to zinc finger domain protein 2B (Homo sapiens), Q9UIF8; AlphaScreen BAZ2B-H3K14Ac peptide displacement; Potency, µM (doses to about 114 µM), for inactives: at the top dose activity change, negative = inhibition, actives largely listed as inhibitors; hit rate 4.4% among 360,000; AID 504333, 2011; also: % is scaled to controls: 0 for no effect and ±100 for the full control effect; nearly all actives have a fitted effect of over 60% in size
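BAZ2B (50 nM) with biotin-H3(5-23)K14Ac peptide (50 nM) in PBS pH 7.4, 0.01% Tween-20, preformed 30 min, then compound 30 min at room temperature; top concentration 110uM. AlphaScreen streptavidin donor/nickel chelate acceptor beads (10 ug/mL final), 20 min dark, signal read.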
HP1b chromo inh = HTS for Inhibitors of HP1-beta Chromodomain Interactions with Methylated Histone Tails; AlphaScreen HP1-beta / biotin-H3K9me3 peptide binding; Potency, µM (titrated, usually from 114 µM), inactives show top-dose activity change, negative = inhibition, actives largely listed as inhibitors; hit rate 0.56% among 390,000; Chromobox protein homolog 1 (Homo sapiens), P83916; also: nearly all actives have a fitted effect of over 70% in size
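AlphaScreen: HP1-beta (50 nM) preformed 30 min with biotin-H3(1-18)K9me3 peptide (50 nM) in PBS pH 7.4, 0.01% Tween-20. Compound added for 30 min at RT, then streptavidin donor/nickel chelate acceptor beads (10 ug/mL) for 30 min.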
Sfp PPTase inh = qHTS Assay for Inhibitors of Bacillus subtilis Sfp phosphopantetheinyl transferase (PPTase). Biochemical Sfp PPTase activity, qHTS. Potency, µM, for inactives: largest response in the series, negative = inhibition, hits mostly inhibitors. 4'-phosphopantetheinyl transferase ffp (Bacillus subtilis), Q9F4F7. hit rate 3.5% among 310,000;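 also: the enzyme is Sfp with the accession as filed and its product quenches rhodamine fluorescence; 0% = enzyme reaction without inhibitor and -100% = no enzyme wells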
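With Hepes-Na pH 7.6 buffer containing 10 mM MgCl2, Sfp (15 nM) modified BHQ-2-YbbR (12.5 uM) using rhodamine-CoA (5 uM). Two reads 30 minutes apart at 525/598 nm yielded each well's rate.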
G9a inh = qHTS Assay for Inhibitors of Histone Lysine Methyltransferase G9a; Histone-lysine N-methyltransferase EHMT2 (Homo sapiens), Q96KQ7; G9a H3K9 monomethylation, AlphaScreen, 2 h; Potency, µM (highest dose often 102 µM), inactives show at the highest dose activity, negative = inhibition, most hits filed as inhibitors; hit rate 8.8% among 350,000; also: % is scaled to controls: 0 for no effect and ±100 for the full control effect; nearly all actives have a fitted effect of over 75% in size
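G9a (20 nM) preincubated 15 min RT with compounds, then 500 nM biotinylated H3K9 peptide and 20 uM SAM added; 2 h RT reaction. Monomethyl-H3K9 product detected by AlphaScreen with anti-H3K9me1 antibody, streptavidin donor and anti-rabbit IgG acceptor beads.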
Active calls of the source: *; ? = inconclusive; / = no result given; [ ] = dose if it differs, or a comment. Calls follow the shape of the dose curve; as a rule, active = well fitted curve in the direction sought with a large enough effect; inconclusive = small, poorly fitted or top-dose-only effect, or another doubt; inactive = no such curve, though single readings can be large; an effect the other way counts as inactive or inconclusive. Potency is read from the fitted curve at half-maximal effect.

SMILES	L3MBTL1 block	JMJD2A Tudor	BAZ2B block	HP1b chromo inh	Sfp PPTase inh	G9a inh
COc1cc(-c2nnc(-c3cc(-c4ccccc4)nc4ccccc34)o2)cc(OC)c1OC	/	20%	/	38%	/	/
COc1ccc(C2C(C#N)=C(N)Oc3cccc(O)c32)cc1 (stereo not drawn)	1%	-13%	-13%	22%	-8%	/
O=C(N/N=C(\c1ccccc1)c1ccccn1)c1cccc([N+](=O)[O-])c1	/	?	25µM*	20%	11%	-1%
O=C(O)CC1c2ccccc2CCN1S(=O)(=O)c1ccccc1 (stereo not drawn)	/	4%	/	22%	/	/
CCN(CC)S(=O)(=O)c1ccc(N2CCc3ccccc3C2)nc1	/	19%	13%	52%	-9%	40µM*
Cc1ccc2ccc3c(c2n1)NS(=O)(=O)c1ccc(C(F)(F)F)cc1-3	/	-24%	/	17%	/	/
Oc1ccccc1C1C=C(c2ccc3c(c2)OCO3)NC(c2ccc(F)c(Br)c2)N1 (stereo not drawn)	/	-31%	/	19%	/	/
Cc1nnc(N2C(=O)C(=O)/C(=C(/O)c3ccc4c(c3)OCCO4)C2c2ccc([N+](=O)[O-])cc2)s1 (stereo not drawn)	/	/	?	/	-6%	28µM*
CCNC(=O)[C@@H]1CCCN1C(=O)[C@H](CCCN=C(N)N)NC(=O)[C@H](CC(C)C)NC(=O)[C@@H](Cc1c[nH]c2ccccc12)NC(=O)[C@H](Cc1ccc(O)cc1)NC(=O)[C@H](CO)NC(=O)[C@H](Cc1c[nH]c2ccccc12)NC(=O)[C@H](Cc1cnc[nH]1)NC(=O)[C@@H]1CCC(=O)N1	/	/	/	/	?	-31%[12.7 µM]
CCc1cccc(NC(=O)CSC2=NS(=O)(=O)c3ccccc32)c1	/	-19%	-8%	22%	14µM*	8.9µM*
Cc1ccc(Cl)cc1N1CCN(C(=O)c2cnc(N3CCOCC3)c3ccccc23)CC1	/	-25%	-18%	6%[57 µM]	/	10%[59 µM]
O=C(O)C1CSC2(CCN(Cc3ccccc3)CC2)N1 (stereo not drawn)	43%	10µM*	56µM*	?	50µM*	7.1µM*
CCCN1CCc2nc(N3CCN(CC)CC3)ncc2C1	/	?	-17%	13%	/	?
O=C(O)CCN1C(=O)C2C3CC(C2C1=O)C1C(c2ccccc2)c2sc(=O)n(-c4ccccc4)c2SC31 (stereo not drawn)	/	-8%	?	-11%	?	45µM*
COc1cc(CN2CCc3ccc(NC(=O)CCc4ccccc4OC)cc3C2)ccc1O	/	?	-30%	17%	-4%	45µM*
CC(=O)c1c(O)c(C)c(O)c2c1OC1=CC(=O)C(C(C)=O)C(=O)[C@@]12C (stereo partly drawn)	/	-32%	-27%	15%	22%	50µM*
CC(C)c1ccc(Nc2c([N+](=O)[O-])c(=O)n(C)c3ccccc23)cc1	?	?	?	-9%	-1%	?
O=C(CCC(=O)c1ccccc1)NCCc1c[nH]c2ccccc12	-17%	-26%	?	-5%	8%	2%
Cc1ccc(C)c(Nc2nc3c(S(=O)(=O)c4ccc(Br)cc4)nnn3c3ccsc23)c1	/	56µM*	50µM*	4%	/	18µM*
Nc1ccc2c(c1)Nc1ccccc1CC2	-12%	50µM*	28µM*	-32%	-2%	/
O=C(CN1CCN(c2ccc(O)cc2)CC1)N(C1CC1)C1CCS(=O)(=O)C1 (stereo not drawn)	7%	79µM*	6%	?	/	9%[2.33 µM]
O=C(O)C1CC(CCCP(=O)(O)O)CCN1 (stereo not drawn)	/	/	/	/	-1%	/
CCCCn1c(SCC(=O)NC(C)CC)nc2ccc(N3CCOCC3)cc2c1=O (stereo not drawn)	-9%	1%	-7%	43%	56µM*	?
N#Cc1c2n(c(=S)n(-c3ccccc3)c1=O)CCCCC2	3%	-10%	-15%	73%	1%	-3%
CC(=O)Nc1ccc(S(=O)(=O)N(Cc2cccnc2)Cc2cc3ccc(C)cc3[nH]c2=O)cc1	/	-21%	-24%	26%	19%	20%
SMILES	L3MBTL1 block	JMJD2A Tudor	BAZ2B block	HP1b chromo inh	Sfp PPTase inh	G9a inh
Nc1ccccc1C(=O)NCc1ccccc1	/	35µM*	3%	-4%	7%	-2%
c1ccc2c(CSCCc3ccncc3)cccc2c1	-24%	-16%	-19%[57.1 µM]	25%	50µM*	-13%
CCOC(=O)c1[nH]c(C)c(C(=O)N2CCN(c3ccc(F)cc3)CC2)c1C	-5%	-27%	-34%	16%	2%	?
CCc1cc2ccc(OC)cc2nc1SCC(=O)N1CCN(C(=O)c2ccco2)CC1	/	?	?	17%	-17%	-7%[59 µM]
Cc1nc(SCCC(C)C)c([N+](=O)[O-])[nH]1	/	-19%	0%	41%	10%	28µM*
O=C(CCc1nc2ccccc2[nH]1)N1CCc2ccccc2C1	26%	-21%	5%	14%	5%	89µM*
COc1ccc(NC(=O)c2cnc(N3CCCCC3)c3ccccc23)cc1Cl	/	8%	4%	38%[57 µM]	/	-1%[59 µM]
Cc1cc(C)cc(C(=O)N(C)[C@H](Cc2ccc(-c3ccccc3)cc2)C(=O)N[C@@H](Cc2c[nH]c3ccccc23)C(=O)O)c1	/	/	/	/	5%	/
Cc1cccc(Nc2nnc(SCC3CCCCO3)s2)c1 (stereo not drawn)	9%	-3%	-8%	24%	5%	10µM*
CCOC(=O)c1c(CSc2cccs2)n(C)c2cc(Br)c(O)c(CN(C)C)c12	-22%	63µM*	40µM*	?	-27%	/
COc1ccc(N2CCN(C(c3cc(OC)ccc3OC)c3nnnn3CC3CCCO3)CC2)cc1 (stereo not drawn)	-7%	79µM*	50µM*	0%	15%	14µM*
Cc1c(C(=O)O)cccc1-c1ccc(/C=N/Nc2ccc(Br)cc2)o1	-7%	?	50µM*	-13%	?	10µM*
COc1ccc(-c2c/c(=N\c3nc(-c4ccccc4)c(C)s3)c3ccccc3o2)cc1O	/	?	50µM*	?	12%	?
Cc1ccccc1OCc1n[nH]c(=S)n1-c1ccccc1	-2%	-34%	-31%	16%	6%	10µM*
CCN1CCN(c2ccc(N=Cc3ccc(O)cc3O)cc2)CC1	-16%	?	32µM*	?	-2%	/
COC(=O)CCCC(=O)NC1CCCc2c1cnn2-c1ccc(F)cc1F (stereo not drawn)	5%	-5%	13%	43%	14%	46%
CCSc1ncc(Cl)c(C(=O)Nc2ccc(S(=O)(=O)N(C)c3ccccc3)cc2)n1	/	-28%	-16%	18%	/	-21%[59 µM]
COc1ccc(CCNC(=O)C2(C)CCC(=O)N2Cc2ccc(C)cc2)cc1OC (stereo not drawn)	/	-5%	2%	39%	17%	16%
c1ccc(Cc2nnc3sc(-c4ccc5c(c4)OCCO5)nn23)cc1	-4%	-4%	3%	30%	?	10µM*
